Test [1] is described as follows: Cytotoxicity counterscreen for inhibitors of SARS-CoV-2 cell entry (AID 1645845). Further: nearly all actives have a fitted effect of over 50% in size. The method in brief:
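Expi293F/hACE2 cells seeded overnight; cpd pin-transferred in DMSO, 1 h preincubation, + media, 48 h 37 C 5% CO2; ATPLite 1step luminescence; normalized to cells and no cells.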
(In general: Counterscreens check selectivity or assay interference.)

Test [2] in a line: Primary qHTS to identify inhibitors of SARS-CoV-2 cell entry (AID 1645846). Further: nearly all actives have a fitted effect of over 45% in size. The gist of the method:
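HEK293 cells stably expressing human ACE2, pre-treated 1 h with compound, then infected with MLV particles pseudotyped with Wuhan-Hu-1 spike (C-terminal 19-aa truncation). Luciferase luminescence after 48 h at 37 °C, normalised to spike PP and bald PP.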

Test [3] in a line: VSVG counterscreen qHTS to identify inhibitors of SARS-CoV-2 cell entry (AID 1645847). Further: nearly all actives have a fitted effect of over 65% in size. On activity change, negative = inhibition: on the % scale 0 is the no-effect control and ±100 the full control effect. The gist of the method: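 HEK293-ACE2 cells (Expi293F, human ACE2) pretreated 1 h with compound, then infected with MLV-based VSV-G pseudotyped particles for 48 h at 37 C; luciferase luminescence normalized to VSV-G PP and bald PP wells.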
The mark [4] stands for this setting: activity change, negative = inhibition: at 57.1 µM (top of the series) unless noted.
Where [5] appears, read: SARS-CoV-2 pseudovirus cell entry assay, luminescence, at 57.1 µM (top of the series).

Values joined by “and” are separate entries in the source; they are usually repeats but may differ in a detail not shown here. Equal values may be shown once. Records with an inconclusive call do not appear. Active and inactive are the calls of the source. The call rests on the fitted dose curve.
Potency means the concentration at half of the fitted maximal effect.

As for `CC(C)c1ccc(Cn2ccc3c4c(N)nc(NC5CC5)nc4ccc32)cc1`, in test [1], the Potency was 2.51 µM (active). Further, the activity change, negative = inhibition in test [2] (setting [4]) is -96.8%.

`Cn1cc(-c2ccc3nnc(Sc4ccc5ncccc5c4)n3n2)cn1`: the Potency result in test [2] (setting [4]) was “inactive”.

Turning to `COc1ccccc1-c1cccc(-c2c(O)c3cc(C#N)c(Cl)cc3[nH]c2=O)c1`, the Potency entry in test [1] was “inactive”. Besides, the activity change, negative = inhibition in test [2] (setting [4]) was -22.8%.

Turning to `CS(=O)(=O)Nc1ccc([N+](=O)[O-])cc1Oc1ccccc1`, the Potency entry in test [1] is “inactive”. Besides, the activity change, negative = inhibition in test [2] (setting [4]) is -13.1% and -8.45%.

For `NC(CO)C(=O)NNCc1ccc(O)c(O)c1O` (stereo not given), the Potency result in test [1] and in test [2] (setting [4]) was “inactive” throughout.

As for `CC(C)(C)c1cc(C=C(C#N)C#N)cc(Br)c1O`, in test [2] (setting [4]), the Potency result is “inactive”.

As for `Cc1nn(Cc2ccccc2Cl)c(C)c1CN(C)CC(O)COc1ccc(Cl)cc1` (stereo not given), the Potency in test [2] (setting [4]) was 31.6 µM (active).

As for `CN(C)c1ccc(Nc2nc(N)n(C(=O)c3c(F)cccc3F)n2)cc1`, in test [2] (setting [4]), the Potency was 12.6 µM (active).

Regarding `C[C@@H](Oc1cc(-c2cnn(C3CCNCC3)c2)cnc1N)c1c(Cl)ccc(F)c1Cl`, the Potency in test [1] is 25.1 µM (active); in test [2] (setting [4]) it was 11.2 µM (active).

Regarding `CN(NC(=O)CC(=O)NN(C)C(=S)c1ccccc1)C(=S)c1ccccc1`, in test [2] (setting [4]), the activity change, negative = inhibition was -97.7%.

As for `COc1ncnc(NS(=O)(=O)c2ccc(N)cc2)c1OC`, the Potency entry in test [1] was “inactive”. Moreover, in test [2] (setting [4]), the Potency entry was “inactive” and the activity change, negative = inhibition is -2.62%.

Regarding `Cc1cnc(Nc2ccc(OCCN3CCCC3)cc2)nc1Nc1cccc(S(=O)(=O)NC(C)(C)C)c1`, the Potency is 25.1 µM (active) in test [1] and 22.4 µM (active) in test [2] (setting [4]).

Take `C[C@@H]1CN(c2c(F)c(N)c3c(=O)c(C(=O)O)cn(C4CC4)c3c2F)C[C@H](C)N1`: in test [1], the Potency result is “inactive”. Besides, the activity change, negative = inhibition in test [2] (SARS-CoV-2 pseudovirus cell entry assay, luminescence, at 27.1 µM (top of the series)) was -12.9%; in test [2] (setting [5]), -5.48%.

In the case of `C[N+](C)(C)CC(=O)O`, the activity change, negative = inhibition in test [2] (setting [4]) was -0.459% and -19.8%.

With `O=C(Nc1cccc(Cl)c1)Nc1ncc(CCNc2ncnc3ccsc23)s1`, the Potency in test [2] (setting [4]) is 3.16 µM (active).

For the compound `COc1c(Cl)cc2c([nH]c3cnccc32)c1NC(=O)c1cccnc1C`, the Potency entry in test [1] and in test [3] was “inactive” each time. In test [2] (setting [4]), the activity change, negative = inhibition is -30.2%.

With `C=CC(=O)Nc1cccc(Oc2nc(Nc3ccc(N4CCN(C)CC4)cc3OC)ncc2Cl)c1`, the Potency in test [2] (setting [4]) was 31.6 µM (active).

As for `Fc1cc(-c2cccc3ncc(-c4cnn(C5CCNCC5)c4)nc23)cc(F)c1CN1CCOCC1`, the Potency is 31.6 µM (active) in test [1] and 12.6 µM (active) in test [2] (setting [4]).

Regarding `O=C1C(Cl)=C(NCCN2CCOCC2)C(=O)c2ncccc21`, the results for the Potency in test [1] and in test [2] (setting [4]) were 28.2 µM (active) and 11.2 µM (active), respectively.

On to `COc1ccc(-c2c(-c3ccc(O)cc3O)n[nH]c2C)cc1`, for which the Potency result in test [1] was “inactive”. Moreover, in test [2] (setting [4]), the activity change, negative = inhibition was -56.7%. The Potency in test [3] was 12.4 µM (active).

In the case of `COc1ccccc1[C@H](c1cccc2ccccc12)[C@@](C)(C#N)C(=O)N1CCC(c2cccc(C(F)(F)F)c2)CC1`, in test [1], the Potency result was “inactive”. Also, the activity change, negative = inhibition in test [2] (setting [4]) was -3.93%.

With `CC[N+](C)(CC)CCOC(=O)C(O)(c1ccccc1)C1CCCCC1` (stereo not given), the Potency entry in test [1] and in test [2] (setting [4]) was “inactive” throughout.

With `CC(C)(C)C(=O)Oc1ccc2c(c1)nc(NC(=O)c1cccc([N+](=O)[O-])c1)n2CCCO`, the Potency entry in test [1] was “inactive”. Besides, in test [2] (setting [4]), the activity change, negative = inhibition is -6.43%.

On to `NC1=NC(=O)N2CC12` (stereo not given), for which the Potency result in test [1] was “inactive”. The activity change, negative = inhibition is -95.3% in test [2] (setting [5]) and -13.1% in test [2] (SARS-CoV-2 pseudovirus cell entry assay, luminescence, at 114 µM (top of the series)).

Turning to `COc1cc2c(cc1OC)[C@@H]1C(=O)c3ccc4c(c3O[C@@H]1CO2)C=CC(C)(C)O4`, the activity change, negative = inhibition in test [2] (setting [4]) is -98.6%.

For `CC(=O)NC(C)c1ccc(Oc2ccc(OC(C)C)cc2)cc1` (stereo not given), the Potency result in test [1] is “inactive”. In addition, in test [2] (setting [4]), the activity change, negative = inhibition was -26.1% [at 114 µM].

Consider `CN1C(=O)C(Cc2c[nH]c3ccccc23)NC1=S` (stereo not given), for which the Potency result in test [1] and in test [2] (setting [4]) was “inactive” each time.

Take `COc1cc(Nc2ncc(F)c(Nc3ccc4c(n3)NC(=O)C(C)(C)O4)n2)cc(OC)c1OC`: in test [2] (setting [4]), the Potency result is “inactive”.

Consider `CCN(CC)CCOc1ccc(Nc2ncc3cc(-c4c(Cl)cccc4Cl)c(=O)n(C)c3n2)cc1`, for which, in test [2] (setting [4]), the Potency is 3.16 µM (active).

With `CCN(CC)c1ccc(C(=C2C=CC(=[N+](CC)CC)C=C2)c2cc(S(=O)(=O)O)ccc2S(=O)(=O)[O-])cc1`, in test [2] (setting [4]), the Potency result is “inactive”.

Consider `O=c1cc(CN2CCOCC2)occ1OCCCCCSc1ccnc2cc(C(F)(F)F)ccc12`, for which the Potency in test [2] (setting [4]) was 10 µM (active).

With `CC(C[N+](C)(C)C)OC(N)=O` (stereo not given), in test [1], the Potency result was “inactive”. Besides, in test [2] (setting [4]), the Potency result is “inactive” and the activity change, negative = inhibition was -6.96%.

With `CC(C)C[C@H](NC(=O)CNC(=O)c1cc(Cl)ccc1Cl)B(O)O`, the activity change, negative = inhibition in test [2] (setting [4]) was -97.2% and -98.8%.

For `C=CCNC(N)=S`, in test [2] (setting [4]), the Potency result is “inactive”.

With `CCCCOCCOc1nc(-c2ccc(C(=O)O)c(F)c2)sc1C`, the Potency entry in test [3] was “inactive”.

(Values after PubChem BioAssay (NCATS).)
